Test results as given in PMC5540273 (PLoS ONE, 2017).

Legend:
Settings in all cases: concentration: 1 μM,replicates: in singlicate; n = 1
TNNI3K = test system: TNNI3K
TRKA = test system: T1, TRKA
T1 construct: gene NTRK1

TRKB = test system: TRKB
TRKC = test system: T2, TRKC
T2 construct: gene NTRK3

TRPM6 = test system: TRPM6
TSSK1B = test system: TSSK1B
TSSK3 = test system: TSSK3
TTK = test system: TTK
TXK = test system: TXK
[1] = test system: TYK2(JH1domain-catalytic)
[2] = test system: TYK2(JH2domain-pseudokinase)
TYRO3 = test system: TYRO3
ULK1 = test system: ULK1
ULK2 = test system: ULK2
ULK3 = test system: ULK3
VEGFR2 = test system: T3, VEGFR2
T3 construct: gene KDR

VPS34 = test system: T4, VPS34
T4 construct: gene PIK3C3

VRK2 = test system: VRK2
WEE1 = test system: WEE1
WEE2 = test system: WEE2
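Further: KINOMEscan kinase panel screen.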

Row | Structure (SMILES) | %Inh (TNNI3K) [%] | %Inh (TRKA) [%] | %Inh (TRKB) [%] | %Inh (TRKC) [%] | %Inh (TRPM6) [%] | %Inh (TSSK1B) [%] | %Inh (TSSK3) [%] | %Inh (TTK) [%] | %Inh (TXK) [%] | %Inh [1] [%] | %Inh [2] [%] | %Inh (TYRO3) [%] | %Inh (ULK1) [%] | %Inh (ULK2) [%] | %Inh (ULK3) [%] | %Inh (VEGFR2) [%] | %Inh (VPS34) [%] | %Inh (VRK2) [%] | %Inh (WEE1) [%] | %Inh (WEE2) [%]
1 | Cc1n[nH]c2cc(Nc3ccnc(Nc4cccc(CN5CCOCC5)c4)n3)ccc12 [GW682569] | 17 | 100 | 60 | 45 | 43 | 0 | 12 | 37 | 60 | 95.9 | 99.2 | 0 | 1 | 0 | 55 | 45 | 18 | 27 | 10 | 0
2 | O=C(Nc1n[nH]c2cc(-c3ccco3)ccc12)C1CC1 [SB-737447] | 0 | 57 | 19 | 32 | 0 | 0 | 0 | 18 | 0 | 21 | 0 | 0 | 11 | 0 | 20 | 6 | 16 | 0 | 0 | 2
3 | CC(C)S(=O)(=O)N1CCN(Cc2ccc3c(c2)nc(NC(=O)c2ccsc2)n3C[C@H](O)c2ccccc2)CC1 [GW635815] | 8 | 100 | 94.2 | 95.5 | 18 | 5 | 16 | 29 | 0 | 66 | 8 | 31 | 82 | 60 | 92.1 | 3 | 18 | 11 | 29 | 6
4 | N#Cc1cccc(C(=O)NC2CCN(c3ccnc(Nc4ccc(F)cc4)n3)C2)c1 (stereo not drawn) [GSK1379708] | 4 | 0 | 8 | 28 | 0 | 0 | 18 | 0 | 0 | 14 | 12 | 0 | 7 | 0 | 0 | 0 | 0 | 0 | 12 | 6
5 | C[C@@H](Oc1cc(-n2cnc3cc(-c4cnn(C)c4)ccc32)sc1C(N)=O)c1ccccc1Cl [GSK580432] | 24 | 100 | 73 | 50 | 0 | 14 | 16 | 25 | 44 | 45 | 0 | 11 | 14 | 10 | 11 | 61 | 74 | 0 | 26 | 5
6 | CN(c1cccc(CNc2nc(Nc3ccc4c(c3)CC(=O)N4)ncc2C(F)(F)F)c1)S(C)(=O)=O | 0 | 98.3 | 93.5 | 79 | 0 | 0 | 15 | 97.5 | 0 | 58 | 0 | 0 | 72 | 45 | 40 | 37 | 0 | 12 | 0 | 0
7 | Cc1nnc(-c2ccc3occ(-c4ccc(S(C)=O)cc4)c3n2)o1 (stereo not drawn) | 0 | 0 | 0 | 0 | 0 | 0 | 0 | 8 | 0 | 0 | 0 | 0 | 0 | 0 | 0 | 0 | 17 | 0 | 0 | 21
8 | Cc1ccc(CC(=O)N2CCc3cc(-c4cn(C)c5ncnc(N)c45)ccc32)cc1 [GSK2634758] | 0 | 10 | 34 | 29 | 5 | 6 | 13 | 0 | 8 | 0 | 17 | 0 | 11 | 35 | 6 | 0 | 0 | 19 | 0 | 0
9 | CC(C)c1nc(-c2cccc(NS(=O)(=O)c3ccccc3)c2)c(-c2ccnc(Nc3ccc4c(c3)CN(C)CC4)n2)s1 [GSK1649598] | 85 | 65 | 41 | 0 | 68 | 16 | 0 | 23 | 71 | 55 | 28 | 79 | 42 | 67 | 48 | 90.1 | 0 | 0 | 0 | 0
